From PubChem BioAssay (NCATS)
Results filed as inconclusive are left out. Activity calls are given as the source filed them. The call rests on the fitted dose curve; in most records, active means well fitted curve in the direction sought with a large enough effect; inconclusive means small, poorly fitted or top-dose-only effect, or another doubt; inactive means no such curve, though single readings can be large; an effect the other way counts as inactive or inconclusive.

Assays:
[1] = biological target: Arylsulfatase A (Homo sapiens) (UniProt P15289); assay: qHTS screen for enhancers of Arylsulfatase A (ASA1): LOPAC Validation Assay (AID 720538); details: outcome: dose series up to 57.5 µM
How it was run: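 MLD patient fibroblasts (SV40, ASA-I179S), 1536-well; adhere 6 hrs; cpd 48h, 37 degree C, 5% CO2; pNCS 0.5mM final in lysis buffer, 14h RT; stop 1N NaOH final; fluor. Ex525/Em598.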

[2] = qHTS for compounds that reverse cellular toxicity of Amyloid beta (A-beta) peptide in yeast: LOPAC Validation Assay (AID 720559);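 further: plate controls were DMSO for no effect and equimolar ferric chloride plus clioquinol rescue for full effect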
How it was run: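 Medium dispensed, compounds pinned, A-beta yeast suspension added; plates held at 30 C for 48 hr; absorbance measured at 600 nm to gauge growth; values scaled between DMSO and FeCl3/clioquinol (equimolar) controls.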

[3] = qHTS for Activators of Parkin Expression: LOPAC Validation Assay (NLuc Reporter) (AID 720572)
How it was run: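 Neuronal cells with a Parkin promoter-driven FLuc/NLuc coincidence reporter were treated 24 h at 37 C in 7-point dose response (LOPAC). NLuc luminescence read after FLuc; signals normalized to DMSO and positive control (100%).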

[4] = qHTS for Activators of Parkin Expression: LOPAC Validation Assay (FLuc Reporter) (AID 720573)
How it was run: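 Cells seeded, 24 h; compounds pinned, 7-pt dose response; 24 h at 37 C/5% CO2; volume reduced; FLuc reagent 10 min RT; luminescence read. Normalization: DMSO = 0, positive control = 100%.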

Measured: outcome

Arylsulfatase A (Homo sapiens), sequence (P15289 whole entry, looked up): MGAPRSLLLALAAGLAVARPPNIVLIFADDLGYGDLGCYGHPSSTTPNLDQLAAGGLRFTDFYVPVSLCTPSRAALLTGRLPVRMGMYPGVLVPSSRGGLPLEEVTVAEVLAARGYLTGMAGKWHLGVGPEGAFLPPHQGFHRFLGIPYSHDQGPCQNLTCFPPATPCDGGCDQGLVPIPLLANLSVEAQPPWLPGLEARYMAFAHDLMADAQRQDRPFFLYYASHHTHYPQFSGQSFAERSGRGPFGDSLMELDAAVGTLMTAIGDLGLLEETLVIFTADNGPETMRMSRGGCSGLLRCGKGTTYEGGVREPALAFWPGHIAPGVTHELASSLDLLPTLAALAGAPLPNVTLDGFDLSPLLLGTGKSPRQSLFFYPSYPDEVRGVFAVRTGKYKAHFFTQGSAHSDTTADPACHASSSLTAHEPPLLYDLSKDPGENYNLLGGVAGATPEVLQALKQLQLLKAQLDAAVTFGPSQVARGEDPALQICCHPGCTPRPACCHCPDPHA

CC(Cc1ccc(O)cc1)NCC(O)c1cc(O)cc(O)c1 (configuration not stated)
inactive: all assays above

NC(N)=NOCCC(N)C(=O)O (configuration not stated)
inactive: [1] inactive; inhibitor; fitted 2.3934 uM | [2] | [3] | [4]

Oc1ccc2c3c1O[C@H]1c4[nH]c5c(c4C[C@@]4(O)[C@@H](C2)N(CC2CC2)CC[C@]314)C[C@@]1(O)[C@H]2Cc3ccc(O)c4c3[C@@]1(CCN2CC1CC1)[C@H]5O4
inactive: all assays above

O=C(O)Cc1cnc[nH]1
inactive: [2] | [3] | [4]

C[C@]12CCC3C(CC[C@H]4C[C@H](O)CC[C@]34C)C1CC[C@@H]2C(=O)CO (some centres not stated)
inactive: [1] inactive; inhibitor; fitted 2.3934 uM | [2] | [3] | [4]

CNCCc1ccc(O)c(O)c1
inactive: [2] | [3] | [4]
